E coli Lon inh: E. coli protease La inhibition; P0A9M0; purified E. coli Lon protease, fluorescence polarization; inhibition, % at 7.94 µM; actives 0.42% (n = 360,000); AID 602123; in the data active = inhibition above about 13%, passing the limit was not always enough;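 also: 0% = enzyme with probe and DMSO and 100% = no enzyme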
Cardiac RTF inh: cardiac RTF calcium desensitization. IANBD-labeled cardiac RTF, Ca2+ fluorescence. AID 493244. P19429+P45379. actives 0.12% (n = 340,000). inhibition, % at 7.15 µM;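 active = inhibition above the mean inhibition of all tested compounds plus 3 SD, cut at about 17% in these data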;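 also: assay run at fixed EC70 calcium of 1.6 mM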
LANA DNA inh: inhibitors of KSHV LANA C-terminal domain DNA binding | MBP-C-LANA/FAM-LBS DNA binding, fluorescence polarization | inhibition, % at 9 µM | actives 0.078% (n = 340,000) | AID 504423;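 active = highest replicate inhibition at or above 60% at 9 µM, even if other replicates fall short; inactive = all replicates below 60% inhibition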;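 also: 0% = neutral control wells and 100% = 4 µM acridine orange control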
RTF Ca sens act: cardiac RTF calcium sensitization. P19429+P45379. IANBD-labeled TnC RTF fluorescence at EC20 calcium; 0% EC20 calcium, 100% full calcium. activation, % at 7.2 µM. actives 0.24% (n = 340,000);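 active = activation above the mean over all tested compounds plus 3 SD, cut at about 30% in these data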;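 also: rise in fluorescence read as greater calcium sensitivity of cardiac thin filaments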
Keap1-Nrf2 PPI: inhibitors of human Keap1-Nrf2 protein-protein interaction | actives 0.15% (n = 340,000) | Keap1 Kelch-Nrf2 peptide fluorescence polarization, 1536-well | inhibition, % at 9.4 µM; in the data active = inhibition above about 12%;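 also: human Keap1 Kelch domain with fluorescein labeled Nrf2 9mer peptide probe; 0% = neutral control wells and 100% = peptide positive control; higher means more block of Keap1 binding to Nrf2 peptide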
Target sequence (Q14145 whole entry, looked up, the tested form may be a part): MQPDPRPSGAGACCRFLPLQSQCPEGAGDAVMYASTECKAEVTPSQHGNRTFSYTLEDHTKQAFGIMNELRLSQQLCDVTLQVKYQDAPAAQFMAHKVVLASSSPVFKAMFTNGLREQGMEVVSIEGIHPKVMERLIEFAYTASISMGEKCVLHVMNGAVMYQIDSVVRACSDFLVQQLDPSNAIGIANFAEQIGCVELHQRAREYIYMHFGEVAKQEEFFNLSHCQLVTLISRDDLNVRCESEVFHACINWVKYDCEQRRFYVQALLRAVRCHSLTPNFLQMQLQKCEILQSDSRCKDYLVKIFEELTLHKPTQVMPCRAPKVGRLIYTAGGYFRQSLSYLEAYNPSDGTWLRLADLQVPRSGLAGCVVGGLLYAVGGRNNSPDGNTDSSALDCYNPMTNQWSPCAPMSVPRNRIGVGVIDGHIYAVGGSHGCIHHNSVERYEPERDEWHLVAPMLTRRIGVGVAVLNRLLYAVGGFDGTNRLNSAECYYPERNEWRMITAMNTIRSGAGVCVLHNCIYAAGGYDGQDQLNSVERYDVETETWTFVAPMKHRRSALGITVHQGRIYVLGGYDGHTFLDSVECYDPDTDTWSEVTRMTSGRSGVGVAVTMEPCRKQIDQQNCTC
eLon confirm: confirmation of E. coli Lon protease inhibitors; shares compounds with E coli Lon inh; purified E. coli Lon, fluorescence polarization; inhibition, % at 7.94 µM; actives 31% (n = 1,400); AID 602230; in the data active = inhibition above about 16%;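 also: 0% = enzyme with probe and DMSO and 100% = no enzyme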
The depositor's hits bear a star; i = inactive; / = no result given; + = active, no number. An excerpt weighted towards active compounds, which were near 0.82% of everything screened.

SMILES	E coli Lon inh	Cardiac RTF inh	LANA DNA inh	RTF Ca sens act	Keap1-Nrf2 PPI	eLon confirm
Cc1cc(Cl)ccc1OC(C)C(=O)NN=C1CCCCCC1 (stereo unspecified)	21.3*	-10.1	-0.3	-1.2	1.8	-4.9
S=C1SCN(Cc2ccccc2)CN1Cc1ccccc1	-5.5	-2.0	-0.4	0.8	-1.6	/
N#CC(C#N)=C1C=C2C=C(N3CCCCCC3)CCC2CC1 (stereo unspecified)	151.5*	i	-13.8	+	-260.3	-95.3
Cc1ccc(N2CCN(c3ccc(NCc4nc5ccccc5n4C)cc3)CC2)cc1	44.5*	-6.9	2.1	-0.1	-2.2	4.6
CCn1nc(C(=O)OCC(=O)c2c[nH]c3ccccc23)c2ccccc2c1=O	-8.4	-8.1	2.2	7.0	-5.2	/
S=C(Nc1ccc(N2CCOCC2)cc1)Nc1ccc2nc(-c3ccco3)c(-c3ccco3)nc2c1	43.1*	-26.8	11.7	16.2	6.6	84.5*
O=C1c2cccc3cccc(c23)C(=O)N1Cc1cccnc1	0.2	-2.7	-1.3	-2.7	3.3	/
Cc1c([N+](=O)[O-])nnn1-c1cc(Cl)cc(Cl)c1	27.5*	-2.5	-0.3	-2.2	-1.3	0.9
CC(=O)OCC(=O)Nc1ccc(C(C)=O)cc1	28.5*	1.2	0.3	0.6	-3.1	-8.7
CCCNC(=O)c1ccc2c(=O)c(O)c(-c3ccc(C)cc3)[nH]c2c1	159.8*	-16.2	-2.6	-4.8	-0.9	141.0*
Cc1ccc(C(CNC(=O)c2ccco2)N2CCN(C)CC2)cc1 (stereo unspecified)	-3.3	-2.2	-0.6	-3.4	0.0	/
CC(OC(=O)c1ccc(C(C)(C)C)cc1)C(=O)NC1CCCCC1C (stereo unspecified)	1.6	-12.9	0.4	-2.1	1.5	/
CC(C)C[C@@H](CN1CCC[C@H]1CN1C(=O)C(=O)NC[C@@H]1Cc1ccc(O)cc1)N1C[C@H](Cc2ccc(O)cc2)N(CCc2ccccc2)C(=O)C1=O	3.9	/	/	/	/	/
COc1ccc(C(=O)NCC(=O)N=Nc2c(O)n(Cc3ccccc3)c3ccccc23)cc1OC	-2.2	-7.6	2.2	-1.6	-0.2	/
Cc1ccc(S(=O)(=O)N2CC3=C(C2)C2CC2(C)C3)cc1 (stereo unspecified)	-3.8	/	/	/	/	/
CC(=O)c1c(C)[nH]c(C(=O)OCC(=O)Nc2ccc3c(c2)OCCO3)c1C	-7.3	0.5	-1.1	0.0	-2.6	/
CC(NC(=O)CN1CCN(S(=O)(=O)c2ccc(Br)cc2)CC1)c1ccccc1 (stereo unspecified)	1.6	9.4	-1.2	-13.0	-0.1	/
CCCN1C(=O)/C(=C/c2c(NCCCOC(C)C)nc3c(C)cccn3c2=O)SC1=S	-92.4	-20.5	2.5	11.7	-4.9	/
CCOC(=O)N1CCN(CC(=O)c2ccc(O)cc2O)CC1	25.2*	-3.1	4.6	3.5	3.3	29.5*
COc1cccc(=O)c2c(C)n(-c3ccc(C(=O)O)cc3)c(C)c12	27.0*	-12.0	27.0	7.6	-6.4	11.4
Cc1cc(C(=O)COC(=O)c2cccc(O)c2)c(C)n1C1CC1	27.9*	-2.0	0.2	1.5	-4.1	-34.3
O=C(CCC1CCCC1)NC1CCCCC1	15.3*	-2.5	0.8	2.9	-7.6	-1.4
CCN(CC(=O)NC(C)(C)C)C(=O)CCl	-1.6	-11.6	-0.1	-0.5	-2.3	/
O=C1NC2=C(C(=O)CCC2)C(c2ccccc2)N1 (stereo unspecified)	1.3	-0.9	-1.0	-1.4	-5.8	/
CCOC(=O)c1c2c(c(=S)n(-c3ccccc3)c1N)CCC2	24.4*	-55.8	0.7	4.3	-0.4	-3.7
SMILES	E coli Lon inh	Cardiac RTF inh	LANA DNA inh	RTF Ca sens act	Keap1-Nrf2 PPI	eLon confirm
CCOc1ccc(N2C(=O)CC(N)C2=O)cc1 (stereo unspecified)	18.2*	-4.0	-1.1	-1.7	-4.0	-0.7
CN(C)CCNc1oc(COc2cccc(Cl)c2)nc1C#N	20.1*	-17.8	0.0	-4.7	-2.4	-16.1
CC(=O)C1=C(O)C(=O)N(c2ccc(Br)cn2)C1c1ccc(Br)cc1 (stereo unspecified)	-7.0	-8.9	-0.3	5.9	-6.3	/
CC(=O)C1=C(O)C(=O)N(c2ccc(Br)cn2)C1c1ccc(F)cc1 (stereo unspecified)	28.1*	-5.3	8.4	0.2	6.8	1.2
COC(=O)c1cc2c(C)c(C)c3ccccn3c-2c1C(=O)OC	21.7*	-22.1	11.7	23.2	0.6	59.8*
COc1ccc(C2(C)NC(=O)N(CC(=O)c3cc(C)n(C4CC4)c3C)C2=O)cc1OC (stereo unspecified)	-10.5	2.3	1.6	2.6	3.2	/
N#Cc1cccc(NC(=O)c2cc(C3CCCCN3C(=O)c3ccc4c(c3)CCO4)on2)c1 (stereo unspecified)	6.0	/	/	/	/	/
O=c1c2cc([N+](=O)[O-])ccc2nc2n1CCCC2	18.9*	-5.4	0.3	0.0	-1.2	-6.3
O=C(NCCOc1ccc(F)cc1)C1CCC(=O)N(CCN2CCOCC2)C1 (stereo unspecified)	-11.2	-2.3	1.1	-2.5	-6.8	/
CCNc1cccc2c1C(=O)N(C)C2=O	150.8*	-67.4	0.3	45.6*	-0.8	164.6*
Cc1cc(NC(=O)CSc2cn(CCNC(=O)c3ccccc3)c3ccccc23)no1	19.9*	4.8	17.0	-8.0	-4.5	-7.1
Cc1ccc(S(=O)(=O)N2CCc3cc4c(cc3C2C)OCCCO4)cc1 (stereo unspecified)	17.5*	2.0	1.8	-3.8	0.2	2.1
O=C(Nc1ccc(NC(=O)C2CCCN2C(=O)OCc2ccccc2)cc1)c1ccco1 (stereo unspecified)	-3.1	-1.1	0.4	-2.7	-1.8	/
c1ccc2c3c([nH]c2c1)C1(CCCCC1)NCC3	-5.3	-4.9	1.3	5.7	1.1	/
O=C(CCC(=O)Nc1ccccc1Cl)NN=C1CCCC1	10.2	-3.4	-0.9	7.1	-1.6	/
COc1cc(S(=O)(=O)NC2CCCC2)ccc1-n1cnnn1	22.1*	-28.0	-1.6	-0.2	-1.3	-7.2
Cc1cccc(N2C(=O)c3cccc4c(N5CCCCC5)c([N+](=O)[O-])cc(c34)C2=O)c1C	-4.2	-4.9	2.4	2.2	-0.8	/
O=C1CC(C(=O)Nc2ccccc2C(=O)O)C(c2ccccc2)O1 (stereo unspecified)	18.5*	-4.9	0.1	-4.4	-8.1	-12.3
O=C(CN1CCCc2ccccc21)NC(=O)NCc1ccco1	53.2*	-15.0	0.3	7.5	-2.5	-3.0
CN(C)CCN[C@H]1CCC2C3CC=C4C[C@@H](O)CC[C@]4(C)C3CC[C@@]21C (stereo partly specified)	4.2	-0.6	0.3	-0.6	-1.6	/
O=C1c2cccc3cc([N+](=O)[O-])cc(c23)C(=O)N1CCN1CCCC1	86.7*	-20.7	5.5	15.5	9.0	47.2*
CC(C)(C)c1cc[n+](-c2[nH]c(=O)sc2/C=N/N=C(\[O-])c2cccnc2)cc1	3.0	0.7	3.0	-3.6	2.0	/
CCOC(=O)c1c(C)[nH]c(C(=O)OCC(=O)N2CCc3ccccc32)c1C	1.0	3.7	-0.3	-3.7	-2.9	/
CCCCNc1nnc(SCC(=O)c2c[nH]c3ccccc23)s1	-22.9	2.0	2.1	-0.7	-3.5	/
CN(Cc1ccccc1)C(=O)[C@@H]1CCCN1C(=O)[C@@H]1CCCN1C(=O)c1ccccc1	-3.4	/	/	/	/	/
CC(=O)Nc1ccc2nc3c(=O)n(C)c(=O)n(C)c3nc2c1	68.2*	-29.0	14.9	18.6	4.7	64.2*

Compound activity (PubChem)
